This is a sample that favours compounds with a hit; in the whole collection about 7.5% have one here.
SMN2 splice up = increases expression of the SMN2 splice variant; Potency, µM (highest dose often 46.1 µM), usual class: activators; 210,000 compounds, 2.8% hits; HEK293 SMN2-luciferase splicing reporter, luminescence, 30-36 h; also: nearly all actives have a fitted effect of over 55% in size
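qHTS luciferase splicing reporter: luminescence rises when SMN2 exon 7 is included in transfected HEK293 cells. Compound exposure lasted 30-36 h at 37C, with 4.5 mM final sodium butyrate as control, followed by a ONE-Glo read.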
NPC1 prom act = activators of NPC1 promoter. Huh7 NPC1 promoter luciferase reporter, 24 h. Potency, µM (top dose mostly 9.22 µM), actives largely listed as activators. 320,000 compounds, 2.4% hits; also: nearly all actives have a fitted effect of over 60% in size
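NPC1 promoter–luciferase Huh7 cells; 24 h compound; luminescence.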
Luc counter = Kinase-Glo luciferase inhibition (counter-screen); Kinase-Glo luciferase, ATP luminescence, 8 min; Potency, µM (doses to about 38.3 µM), most hits filed as inhibitors; 200,000 compounds, 0.28% hits; AID 1379; also: nearly all actives have a fitted effect of over 60% in size
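Compounds were added to a substrate mix at pH 7.2 (50 mM imidazole, 10 uM ATP, within the enzyme's linear range), followed by Kinase-Glo detection reagent; luminescence was measured after 8 minutes at ambient temperature.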
FLuc counter = inhibits or activates purified firefly luciferase, miR-21 counter-screen; Potency, µM (series often up to 57.5 µM), hits mostly inhibitors; 360,000 compounds, 6.9% hits; purified FLuc, Km substrates, luminescence inhibition; P08659; AID 588342; also: nearly all actives have a fitted effect of over 55% in size
Target sequence (P08659 whole entry, looked up): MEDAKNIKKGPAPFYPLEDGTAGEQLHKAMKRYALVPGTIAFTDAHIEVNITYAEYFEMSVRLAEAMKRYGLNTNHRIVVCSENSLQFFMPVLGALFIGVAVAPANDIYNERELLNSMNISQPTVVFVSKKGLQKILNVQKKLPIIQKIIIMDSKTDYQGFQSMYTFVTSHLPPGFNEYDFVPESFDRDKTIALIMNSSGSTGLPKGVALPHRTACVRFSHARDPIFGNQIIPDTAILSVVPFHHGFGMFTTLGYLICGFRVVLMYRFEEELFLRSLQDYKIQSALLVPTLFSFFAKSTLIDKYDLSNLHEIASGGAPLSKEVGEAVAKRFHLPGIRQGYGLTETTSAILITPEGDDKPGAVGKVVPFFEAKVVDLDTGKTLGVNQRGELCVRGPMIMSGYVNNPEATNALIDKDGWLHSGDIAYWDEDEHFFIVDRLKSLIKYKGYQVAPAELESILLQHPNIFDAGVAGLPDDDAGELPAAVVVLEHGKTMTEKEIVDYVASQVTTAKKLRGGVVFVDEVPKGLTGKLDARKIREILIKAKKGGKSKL
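Purified P. pyralis luciferase (10nM final) with 10uM D-luciferin and 10uM ATP (Km levels) in 50mM Tris acetate pH 7.5, 10mM Mg acetate, 0.01% Tween-20, 0.05% BSA; qHTS 6-point titration, ~60 µM downward; luminescence read.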
Rab9 prom act = activators of Rab9 promoter; Huh7 Rab9 promoter-luciferase reporter, luminescence, 24 h; Potency, µM (series often up to 9.22 µM), most hits filed as activators; 320,000 compounds, 2.8% hits; also: nearly all actives have a fitted effect of over 60% in size
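Cell-based reporter: Huh7 stable for Rab9 promoter-driven luciferase, plated in reduced-serum medium with 10% FBS at 1500 cells/well, compound-treated 24 h at 37 °C, luminescence read after 10 min reagent.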
ELG1 genotox = induces genotoxicity in HEK293T cells with luciferase-tagged ELG1 | HEK293T ELG1-luciferase reporter, luminescence, 16 h | Potency, µM (series often up to 46 µM), actives largely listed as activators | 330,000 compounds, 1.3% hits | AID 504466; also: nearly all actives have a fitted effect of over 60% in size
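DMSO vehicle served as control against compound-treated ELG1-luciferase HEK293T cells; exposure lasted 16 hr at 37 °C and 5% CO2, followed by ONE-Glo luminescence detection after 30 min.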
A number is an active result; [ ] = another dose, or the depositor's remark. Calls follow the shape of the dose curve; as a rule, active = well fitted curve in the direction sought with a large enough effect; inconclusive = small, poorly fitted or top-dose-only effect, or another doubt; inactive = no such curve, though single readings can be large; an effect the other way counts as inactive or inconclusive.

For COc1ccc(/C=N/NC(=O)c2nnn(-c3nonc3N)c2-c2cccs2)cc1OC the results were NPC1 prom act inactive, FLuc counter 19µM, Rab9 prom act inactive and ELG1 genotox inactive.
Cc1cccc(-c2cc3c(N=O)c4ccccc4c-3n[nH]2)c1 was read as SMN2 splice up 3.16µM, NPC1 prom act 0.708µM, Luc counter 10µM, FLuc counter 0.536µM, Rab9 prom act 1.26µM and ELG1 genotox inconclusive.
For COc1ccc(-c2nc3c(-c4ccccc4)cnn3cc2C)cc1F the results were NPC1 prom act inactive, Luc counter inactive, FLuc counter inactive, Rab9 prom act inactive and ELG1 genotox inactive.
`CCOc1ccc(S(=O)(=O)N2CCN(C(=O)CCOc3ccccc3C)CC2)cc1` gave NPC1 prom act inactive, FLuc counter inactive, Rab9 prom act inactive and ELG1 genotox inactive.
`N#CC1=C(N)N2C(=C(C#N)C1c1ccccc1)Sc1ccccc12` (stereo not given) gave SMN2 splice up inconclusive, NPC1 prom act inactive, Luc counter inactive, FLuc counter inactive, Rab9 prom act inactive and ELG1 genotox inactive.
Screening COc1ccc(-c2cn3nc(SCC(=O)Nc4ccc(C)c(Cl)c4)ccc3n2)cc1 returned FLuc counter 2.69µM.
`Cc1c([N+](=O)[O-])c(C(=O)Nc2ccc3c(c2)OCCO3)nn1C` gave SMN2 splice up 13µM, NPC1 prom act inconclusive, Luc counter 13µM, FLuc counter inconclusive, Rab9 prom act inconclusive and ELG1 genotox 12µM.
CCOc1ccc(N/C=C/C(=O)c2ccc3ccccc3c2)c([N+](=O)[O-])c1 was read as SMN2 splice up 2.5µM, NPC1 prom act 2µM, Luc counter inactive, FLuc counter 0.85µM, Rab9 prom act 2µM and ELG1 genotox inactive.
Screening N#C/C(=N\Nc1ccccc1)C(=N)N1CCOCC1 returned SMN2 splice up inactive, NPC1 prom act inactive, Luc counter inactive, FLuc counter inconclusive, Rab9 prom act inactive and ELG1 genotox inactive.
For O=C(/C=C/c1ccc([N+](=O)[O-])cc1)NC1CC2CCC1C2 (stereo not given) the results were SMN2 splice up inactive, NPC1 prom act inactive, Luc counter inactive, FLuc counter inconclusive, Rab9 prom act inactive and ELG1 genotox inactive.
Screening O=C(O)c1ccc2c(c1)C(=O)N([C@H](Cc1ccc(O)cc1)C(=O)O)C2=O returned NPC1 prom act inactive, FLuc counter inactive and Rab9 prom act inactive.
O=C(O)c1c(C(=O)O)c2ccccc2[nH]c1=O was read as SMN2 splice up inactive and Luc counter inactive.
`Cc1ccc(NC(=O)c2c(NC(=O)c3ccccc3Cl)sc3c2CCC3)cc1` gave SMN2 splice up inactive and FLuc counter inactive.
`COc1ccc(-c2nc(C#N)c(N3CCCCC3)o2)cc1` gave NPC1 prom act inactive, FLuc counter inconclusive, Rab9 prom act inactive[1.84 µM] and ELG1 genotox inactive.
Screening Nc1c(-c2ccccn2)cnn1-c1nc(-c2ccc(F)cc2)cs1 returned SMN2 splice up inactive, NPC1 prom act inactive, Luc counter inactive, FLuc counter 9.53µM, Rab9 prom act inactive and ELG1 genotox inactive.
`Cc1c(CC(=O)NCc2ccccc2Cl)c(=O)oc2cc(O)ccc12` gave SMN2 splice up inactive and FLuc counter 21µM.
For O=C(Nc1nc2ccc(F)cc2s1)C1CCCO1 (stereo not given) the results were SMN2 splice up 16µM, NPC1 prom act 1.1µM, Luc counter inactive, FLuc counter 6.7µM, Rab9 prom act 2.2µM and ELG1 genotox inconclusive.
Screening COc1ccccc1CNC(=O)COC(=O)c1ncc(Cl)c(Cl)c1Cl returned NPC1 prom act inactive, FLuc counter inactive, Rab9 prom act inactive and ELG1 genotox inactive.
For O=C(c1ccc(-c2ccccc2)cc1)C1CCCN(C(=O)c2ccncc2)C1 (stereo not given) the results were NPC1 prom act inactive, Luc counter inactive, FLuc counter inactive, Rab9 prom act inactive and ELG1 genotox inactive.
CCOC(=O)c1ccc(NC(=O)CSc2ccc(-c3ccccn3)nn2)cc1 was read as NPC1 prom act inactive, FLuc counter 10.7µM, Rab9 prom act inactive and ELG1 genotox inconclusive.
For CCN=c1scc(C)n1/N=C/c1cc(Br)c(O)c(Br)c1 the results were SMN2 splice up inconclusive, NPC1 prom act inactive, Luc counter inactive, FLuc counter 19µM, Rab9 prom act inactive and ELG1 genotox inactive.
Screening CCCc1nc2sc3c(c2c(=O)[nH]1)CCCC3 returned NPC1 prom act inactive, Luc counter inactive, FLuc counter inconclusive, Rab9 prom act inactive and ELG1 genotox inactive.
Screening Fc1ccc(CSc2nnc(-c3cccs3)o2)cc1 returned SMN2 splice up inconclusive, NPC1 prom act inactive, Luc counter inactive, FLuc counter inconclusive, Rab9 prom act inconclusive and ELG1 genotox inconclusive.
`CCOc1ccc(C(=O)Cc2cc3cccc(OC)c3oc2=O)cc1` gave NPC1 prom act inactive, FLuc counter inconclusive, Rab9 prom act inactive[1.84 µM] and ELG1 genotox inactive.
For CCOC(=O)CNc1ccc(C(=O)OCC)cc1[N+](=O)[O-] the results were SMN2 splice up inactive, NPC1 prom act inactive, Luc counter inactive, FLuc counter inactive, Rab9 prom act inactive and ELG1 genotox inactive.
`O=C(CSc1ccc(-c2cccs2)nn1)Nc1cccc(F)c1` gave FLuc counter 23.9µM.
For Cc1ccc(-c2cc(C(=O)O)c3cc(Br)ccc3n2)s1 the results were NPC1 prom act inconclusive, FLuc counter 2.4µM, Rab9 prom act inactive and ELG1 genotox inactive.
Screening Cc1ccc(N=C2NC(=O)/C(=C/C=C/c3ccco3)S2)cc1 returned SMN2 splice up inconclusive, NPC1 prom act inactive, Luc counter inactive, FLuc counter inconclusive, Rab9 prom act inactive and ELG1 genotox inactive.
`COC(=O)Cn1c2nc3ccccc3nc2c2cccc(C)c21` gave NPC1 prom act inactive, FLuc counter inactive, Rab9 prom act inactive and ELG1 genotox inactive.
`CCN=c1scc(C)n1/N=C/c1ccc(O)c(O)c1O` gave SMN2 splice up inactive, NPC1 prom act inactive, Luc counter inactive, FLuc counter 3.38µM, Rab9 prom act inactive and ELG1 genotox inactive.
For COc1ccc2oc(=O)c(C(=O)N3CCN(C(=O)c4ccccc4)CC3)cc2c1 the results were NPC1 prom act inactive, FLuc counter inactive, Rab9 prom act inactive and ELG1 genotox inactive.
c1ccc(CSc2nnc(-c3cccs3)o2)cc1 was read as SMN2 splice up inconclusive, NPC1 prom act 2.8µM, Luc counter inactive, FLuc counter 12µM, Rab9 prom act inconclusive and ELG1 genotox inconclusive.
